# Screening results (PubChem BioAssay)
# The list is not random: actives were taken first. Their share in the collection is about 2.8%.
# RGS4 inhibitor = Inhibitors of Regulator of G Protein Signaling (RGS) 4: qHTS; Potency, µM (top dose mostly 114 µM), without a hit: top-dose activity change, negative = inhibition, usual class: inhibitors; Transcreener GDP fluorescence polarization, RGS4-accelerated GTP hydrolysis; hit rate 0.039% among 390,000; active means well fitted inhibition curve with a large enough effect; inconclusive means small, poorly fitted or top-dose-only effect; inactive means no such curve, though single readings can be large or run the other way; further: potency means the concentration at half of the fitted maximal effect; on the % scale 0 is the no-effect control and ±100 the full control effect; nearly all actives have a fitted effect of over 75% in size
# Target sequence (P49798 whole entry, looked up): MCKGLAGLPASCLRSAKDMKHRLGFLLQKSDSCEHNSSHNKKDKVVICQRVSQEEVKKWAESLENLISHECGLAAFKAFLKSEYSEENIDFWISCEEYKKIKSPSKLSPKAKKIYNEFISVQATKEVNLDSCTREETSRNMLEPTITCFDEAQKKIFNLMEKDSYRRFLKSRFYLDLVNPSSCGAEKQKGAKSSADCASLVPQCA
#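 MLSMR compounds (23 nl, pin-transferred) preincubated 10 min at room temperature with a 500nM (2x) first reagent, then RGS4 at 900nM (2x) plus Transcreener GDP mix added; fluorescence polarization (620/688 nm) read before and after 90 min at 30 °C.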
# LDHA block = qHTS assay for inhibitors of human lactate dehydrogenase; activity change, % (values are at about 110 or 230 µM); hit rate 0.15% among 480,000; purified LDHA, NADH/diaphorase-resazurin fluorescence; hits give low values; in the data active means activity change below about -30%; inconclusive means mostly about -25% to -30%;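 further: plate controls were DMSO wells for no effect and wells without enzyme for full effect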
#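 Enzyme activity of human lactate dehydrogenase 5 (2 nM; 0.06 mM NADH, 0.2 mM pyruvate, 5 min, RT) is measured via a resazurin/diaphorase fluorescence readout of residual NADH.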
# pAkt inh = HTS Assay for Inhibitors of Akt Phophorylation: Primary Screen; Neuro2A IGF-stimulated pAkt S473 HTRF, 20 min; hits give low values; activity change, % for hits at 50 µM; hit rate 0.32% among 360,000; AID 651550, 2012; in the data active means activity change below about -80%; inconclusive means mostly about -51% to -80%; further: on the % scale 0 is the no-effect control and ±100 the full control effect
#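 Neuro2A cells in DMEM with 0.5% FBS, overnight at 37 deg C, given compound at single 50 µM final, then IGF (6 nM final) for 20 min at 37 deg C. Lysed; phospho-Akt Ser473 by HTRF after 24 h, 665/615 ratio.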
# DRD3 antagonist = qHTS of D3 Dopamine Receptor Antagonist: qHTS. max response, negative = inhibition, %. AID 652054, 2013. D3R cells, DiscoveRx beta-arrestin luminescence, antagonist mode; hits give low values. hit rate 2.5% among 360,000. D(3) dopamine receptor (Homo sapiens), P35462; in the data active means max response below about -50%; inconclusive means no clear call, values can overlap the other calls; further: on the % scale 0 is the no-effect control and ±100 the full control effect
#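 Cells plated overnight at 1500 cells/well, then exposed to library compounds with dopamine controls for 90 minutes at 37 degrees C. DiscoveRx reagent added for 30–60 minutes at room temperature; luminescence read, quantitative HTS format.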
# PI4K2A inh = qHTS for small molecular inhibitors of PI4K2A; hit rate 0.13% among 420,000; activity change, negative = inhibition, % at 76.9 µM; Phosphatidylinositol 4-kinase type 2-alpha (Homo sapiens), Q9BTU6; purified PI4K2A, ADP-Glo luminescence, 1 h; hits give low values; AID 1346378, 2018; in the data active means activity change below about -50%; inconclusive means mostly about -30% to -49%;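 further: -100% = wells without enzyme as full effect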
# Target sequence (Q9BTU6 whole entry, looked up): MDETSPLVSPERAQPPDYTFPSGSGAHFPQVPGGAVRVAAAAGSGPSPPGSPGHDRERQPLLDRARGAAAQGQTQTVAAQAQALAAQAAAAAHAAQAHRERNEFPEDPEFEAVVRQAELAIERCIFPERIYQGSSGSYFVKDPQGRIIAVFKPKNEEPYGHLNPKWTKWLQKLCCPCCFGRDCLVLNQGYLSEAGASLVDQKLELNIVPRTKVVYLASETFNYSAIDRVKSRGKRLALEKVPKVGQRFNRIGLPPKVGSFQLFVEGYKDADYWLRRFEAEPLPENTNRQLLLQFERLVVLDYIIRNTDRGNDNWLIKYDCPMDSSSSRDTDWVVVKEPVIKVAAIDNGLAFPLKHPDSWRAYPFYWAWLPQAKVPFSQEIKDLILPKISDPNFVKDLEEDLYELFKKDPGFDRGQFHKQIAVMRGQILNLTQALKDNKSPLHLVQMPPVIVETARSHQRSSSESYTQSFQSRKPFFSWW
#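 PI4K2A activity was measured by ADP-Glo luminescence: enzyme (4 ug/mL stock) and phosphatidylinositol (1.2 mM stock) in Tris pH 7.5/MgCl2/EGTA/Triton X-100 buffer were reacted with ATP (300 microM stock) for one hour at ambient temperature.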
# DRD3 agonist = qHTS of D3 Dopamine Receptor Agonist: qHTS. D(3) dopamine receptor (Homo sapiens), P35462. D3R DiscoveRx beta-arrestin cells, luminescence, 90 min. max activation, %. hit rate 0.58% among 410,000; in the data active means max activation above about 30%; further: 0% is about no effect
#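 Agonist-mode cell screen: cells plated at 1500/well and incubated overnight at 37 °C, then exposed to library compounds for 90 min at 37 °C. Detection reagent was added for 30–60 min at room temperature, and luminescence was read.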
# * marks the source's active call; other numbers are inactive results; i = inactive; ? = inconclusive; nt = no result given; [ ] = another dose, or the depositor's remark.
SMILES,RGS4 inhibitor,LDHA block,pAkt inh,DRD3 antagonist,PI4K2A inh,DRD3 agonist
CC(C)(C)NCCOc1ccc(Br)cc1,-27.7%,-18.1,i,-51.6*,2.9,-9.6
O=C(O)c1cccc(COc2ccc(Cl)cc2)c1,nt,-1.0,nt,nt,nt,nt
Cc1ccc(C(=O)CSc2nnc(-c3ccco3)n2Cc2ccccc2)cc1,-28.6%[11.4 µM],-7.1,-108.9%*,-2.6,-3.2,7.9
C[C@H](CO)N1C[C@H](C)[C@H](CN(C)Cc2cccc(O)c2)OCc2ccccc2-c2c(n(C)c3ccccc23)C1=O,nt,0.9,i,24.1,-3.3,45.4*
COc1ccc(CN2CCCCCC2)c(C)c1C,-5.0%,-18.2,i,-75.2*,-0.1,-35.7
CCOC(=O)c1oc2ccccc2c1NC(=O)c1ccccc1OC,26.4%,-0.8,i,39.0,-0.3,50.3*
CCn1cc(C(=O)N[C@H](C(=O)NCCCO)C(C)C)c(=O)c2cc3c(cc21)OCO3,-15.2%,-1.8,i,10.2,-4.0,4.7
COc1ccc2oc(=O)cc(CN3CCN(Cc4ccccc4)CC3)c2c1,-0.7%,2.0,i,-54.0*,0.3,-45.3
CCCCn1nnnc1SCC(=O)NCc1ccccc1,18.6%,-12.2,-114.7%*,-54.8*,4.1,-2.8
COC(=O)C(C(=O)OC)=C(/C=C/C=C/N(C)C)N(C)C,-40.1%,10.1,nt,22.0,0.3,4.7
Cc1cc(NC(=O)c2cc(-c3ccc(Br)cc3)nc3ccccc23)nn1C,nt,8.5,nt,nt,nt,nt
CCc1cc(=O)oc2c(C)c(O)c(CN3CCCCC3)cc12,2.0%,-3.5,-93.2%*,-11.0,-2.3,0.3
COc1cccc(NC(=O)CSC2=C(C#N)C(c3ccccc3C)C3=C(CCCC3=O)N2)c1 (configuration not stated),nt,9.0,nt,nt,nt,nt
Cc1ccc(NC(=O)Cc2n[nH]c(=O)c3ccccc23)cc1C,nt,7.8,nt,nt,nt,nt
COc1ccc2cc(C(=O)Nc3ccc(NC(=O)Nc4ccccc4)cc3)c(C)nc2c1,nt,3.6,nt,nt,nt,nt
CC(NC(=O)CNC(=O)c1ccc(N2CCCC2=O)cc1)c1ccc(Cl)c(Cl)c1 (configuration not stated),nt,2.6,nt,nt,nt,nt
CC(Oc1ccc(Cl)cc1Cl)C(=O)Nc1cccnc1 (configuration not stated),-3.4%,-1.3,-111.8%*,-52.5*,4.1,-2.5
Cc1ccc(Nc2nc(-c3ccccc3)c(C(=O)Nc3cccnc3)s2)cc1,nt,5.2,nt,nt,nt,nt
O=C1c2sc3nc4ccccc4n3c2C(=O)N1c1ccccc1Cl,-23.2%,-8.1,i,-86.6*,-1.4,-3.1
COc1ccc(CCN(C(=O)c2snc(C(N)=O)c2N)C(C(=O)NCC2CCCO2)c2ccc(F)cc2)cc1OC (configuration not stated),-18.3%,-0.9,i,10.1,-1.6,35.6*
CC(=O)c1ccc(NS(=O)(=O)c2cc3[nH]c(=O)c(=O)[nH]c3cc2C)cc1,-8.4%,-0.1,nt,nt,-2.5,-4.0
O=c1cc(C(F)(F)F)[nH]c2ccc(OC(F)(F)F)cc12,-25.9%,-8.9,i,30.5,-9.8,32.6*
CCCCOc1ccc(C(=O)CCN2CCCCC2)cc1,?,-2.7,i,-56.0*,20.5,-43.6
COc1cc(N2C(=O)C=CC2=O)c(OC)cc1Cl,?,-2.2,i,-89.1*,8.4,-30.2
O=C(NCc1cccc(F)c1)C(=O)Nc1cccc(O)c1,nt,1.7,nt,nt,nt,nt
SMILES,RGS4 inhibitor,LDHA block,pAkt inh,DRD3 antagonist,PI4K2A inh,DRD3 agonist
COc1cccc(-c2cc(=O)n(-c3ccccc3OC)[nH]2)c1,nt,8.6,nt,nt,nt,nt
CC(C)CC1OC(C(C)C)Cc2[nH]c(=S)[nH]c(=O)c21 (configuration not stated),nt,-4.3,i,-50.7*,2.6,-3.8
O=C(NC(c1ccc(Cl)cc1)c1ccsc1)C1CCN(Cc2ccc(Oc3ccccc3)cc2)CC1 (configuration not stated),nt,-9.0,i,-64.4*,-0.9,-17.6
Cc1cccc(-c2cc(C(=O)O)c3c(-c4ccc(F)cc4)[nH]nc3n2)c1,11.0%,0.7,nt,nt,-0.8,-10.1
CCOc1ccccc1NC(=O)CCc1ccc(-c2ccccc2)o1,nt,-5.7,nt,nt,nt,nt
CC12CCC(C/C1=N\O)C2(C)CBr (configuration not stated),nt,-4.0,nt,nt,nt,nt
Cc1ccc2oc3c(c(=O)c2c1)C(c1cccc(Br)c1)N(Cc1ccco1)C3=O (configuration not stated),14.3%,-9.9,i,-56.0*,-3.7,4.3
CC(=O)Nc1cccc(C(C)NC(=O)Nc2cccc(Cl)c2Cl)c1 (configuration not stated),nt,0.3,nt,nt,nt,nt
Cc1ccc(CC(=O)NC2CCN(Cc3ccccc3)CC2)cc1,16.5%,-8.7,i,-55.1*,-0.8,-9.6
O=C(NC1CC1)C1=C[C@@H](c2c[nH]c3ccccc23)C[C@@H](OCc2ccc(CO)cc2)O1,-6.4%,8.1,i,-52.6*,-9.8,-21.6
Cc1ccsc1/C=C1\CCc2ccccc2C1=O,-10.7%,8.1,i,7.4,-75.3*,-3.5
CCCCCCCCNCCS(=O)(=O)NCc1ccccc1OC,-16.2%,2.2,i,-60.1*,0.6,-32.0
N#CC1CCN(C(=O)c2cc(=O)[nH]c3ccccc23)CC1,nt,-7.6,nt,nt,nt,nt
C=CCNC(=O)CSc1ncc(-c2ccc(F)cc2)o1,nt,-0.5,nt,nt,nt,nt
O=C(CSc1nnc(-c2ccco2)n1C1CCCCC1)N1CCN(c2ccc(O)cc2)CC1,nt,2.5,nt,nt,nt,nt
CCOC(=O)C1[C@H]2C(=O)N(CCCOC)C[C@]23C=C[C@H]1O3 (some centres not stated),3.9%,-0.2,nt,17.3,-0.6,12.4
Cc1ccc(C(=O)OCn2ncc(Cl)c(Cl)c2=O)cc1,-9.4%,2.4,i,-50.7*,15.7,-7.6
Clc1ccc(OCCCCCN2CCCC2)c(Br)c1,-34.0%,-17.8,i,-51.9*,0.6,-14.1
CN1CCC(=C2c3ccccc3C=Cc3ccccc32)CC1,?,-6.9,i,-115.0*,-0.8,nt
Cc1cccnc1C(NC(=O)C1CCN(CCOc2ccc(F)cc2)CC1)c1ccc(Cl)cc1 (configuration not stated),nt,-1.8,i,0.0,-2.2,-22.0
CCOc1nc(C)ccc1-c1noc(C)n1,42.5%,-1.3,-110.2%*,-17.2,10.6,-2.2
COc1ccc([N+](=O)[O-])cc1NC(=S)NC(NC(=O)Cc1ccc(OC)c(OC)c1)C(Cl)(Cl)Cl (configuration not stated),-38.1%,0.8,i,-92.5*,-1.5,-12.4
CC(C)(C)c1ccc(C(=O)NC2CCN(Cc3ccccc3)CC2)cc1,15.4%,-2.6,i,-118.3*,0.5,-8.4
